Compound activity as filed in PubChem BioAssay.
GSIS activator: GLuc luminescence reporter in INS-1E cells, primary screen for activators of glucose-dependent secretion of insulin; 370,000 compounds, 0.61% hits; activation, % at 16.6 µM; AID 743287, 2014; INS-1E GLuc reporter insulin secretion, 2-3 h;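 active = lowest replicate activation of at least 40%, so every replicate reaches that level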;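 note: 0% = median of neutral control wells and 100% = median of IBMX positive control wells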
dFosB activator: activators of delta FosB homodimer, primary screen, biochemical, fluorescence polarization, TAMRA-CDK5 oligo, single point; activation, % at 25 µM; purified delta FosB; percent of positive-control signal above neutral wells; Protein FosB (Mus musculus), P13346; AID 493131, 2011; 340,000 compounds, 0.99% hits;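 active = mean activation above about 17%, with every replicate also reaching it, limit read from the data, passing the limit was not always enough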
Neddyl block: inhibitors of cullin neddylation, primary screen, biochemical, TR-FRET, uHTS, NAE and Ubc12. 360,000 compounds, 0.58% hits. AID 651699, 2012. inhibition, % at 25 µM; in the data active = inhibition above about 36%
Target sequence (P61081 whole entry, looked up): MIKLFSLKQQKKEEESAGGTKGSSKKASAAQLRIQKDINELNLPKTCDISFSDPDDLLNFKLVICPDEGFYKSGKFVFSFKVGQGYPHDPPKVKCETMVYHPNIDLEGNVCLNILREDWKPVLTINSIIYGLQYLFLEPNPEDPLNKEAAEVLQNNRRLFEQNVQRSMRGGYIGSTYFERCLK
Target sequence (Q13564 whole entry, looked up): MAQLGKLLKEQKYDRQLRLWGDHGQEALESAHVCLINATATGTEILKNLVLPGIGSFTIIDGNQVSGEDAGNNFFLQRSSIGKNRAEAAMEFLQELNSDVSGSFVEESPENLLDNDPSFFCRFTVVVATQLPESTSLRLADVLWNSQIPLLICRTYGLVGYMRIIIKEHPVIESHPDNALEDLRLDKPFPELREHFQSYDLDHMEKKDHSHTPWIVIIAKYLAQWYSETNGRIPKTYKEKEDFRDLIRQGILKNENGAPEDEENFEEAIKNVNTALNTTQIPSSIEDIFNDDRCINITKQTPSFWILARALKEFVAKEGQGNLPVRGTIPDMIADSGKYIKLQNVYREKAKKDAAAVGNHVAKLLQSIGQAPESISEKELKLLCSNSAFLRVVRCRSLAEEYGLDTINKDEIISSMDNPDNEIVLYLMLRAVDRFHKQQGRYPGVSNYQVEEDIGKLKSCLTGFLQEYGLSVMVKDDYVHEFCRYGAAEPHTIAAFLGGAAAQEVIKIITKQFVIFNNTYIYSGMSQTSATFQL
A1 inh: caspase 3/7 activation in MEF A1-2A-BIM cells, primary screen, A1 inhibitor project, cell-based, luminescence, HTS | Caspase-Glo 3/7 luminescence, 3 h; percent of clofoctol response, vehicle zero | 330,000 compounds, 0.066% hits | caspase activation, % (test concentration not listed) | AID 2462, 2010;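 active = over half of replicate activation scores above 10%, or exactly half above 10 with the replicate mean above 10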
Vif inh: HIV Vif self-association inhibitors, primary screen, imaging, HEK293T, single point. HEK293T cells, Vif self-association by quenched fluorescence, 24 h. inhibition, % at 7.49 µM. 340,000 compounds, 0.35% hits. AID 602346, 2012; in the data active = inhibition above about 50%, passing the limit was not always enough
Numbers without * were called inactive; i = inactive; ? = inconclusive; . = no result given; ! = a repeat was not active. Compounds with a hit are over-represented: about 1.9% of the library has one in this group of screens.

SMILES	GSIS activator	dFosB activator	Neddyl block	A1 inh	Vif inh
Cc1ccc(NC(=O)c2ccc(NCC3CCCO3)c([N+](=O)[O-])c2)cc1Cl (stereo unspecified)	.	-1	-11	8.2*	11
CNC(=O)C1CC(=O)N(c2ccc(OCC(=O)Nc3ccccc3)cc2)C1 (stereo unspecified)	55*	-5	-21	.	1
O=C(Nc1ccc([N+](=O)[O-])cc1NC(=O)c1ccccc1)c1ccccc1	85*	2	-7	.	6
COc1ccc(OC2C(=O)N(Cc3ccc(F)cc3)C2c2cc(OC)c(OC)c(OC)c2)cc1 (stereo unspecified)	4	-3	5	1	4
Cc1cc(C(=O)NCC(=O)O)c(C)o1	18	1	3	-1	115*
COc1ccc(C(C#N)N2N=C(C)CC2c2ccccc2)cc1OC (stereo unspecified)	20	0	6	-1	54*
O=C1c2ccccc2C(=O)c2c1ccc(C(=O)N1CCCCC1)c2NCCO	.	-5	-92	0	-15
CCn1ccc(C(=O)Nc2ccccc2SC)n1	41*	-5	0	-3	2
CS(=O)(=O)Nc1ccc(-c2cncc3nccn23)cc1	11	.	50*	.	-4
COC(=O)c1ccccc1-c1ccc(/C=N/NC(=O)c2cc3ccccc3o2)o1	-12	-8	.	0	-8
COc1ccc(-c2ccc(C3[C@@H]4CN(Cc5cccc(OC)c5)C[C@H]3N4)cc2)cc1 (stereo partly specified)	51*!	.	.	.	.
COc1cc(COc2ccc(S(=O)(=O)N3CCOCC3)cc2[N+](=O)[O-])ccc1OC(F)F	-7	-3	-14	.	57*
CN1CCN(c2ccc(-c3cccc(NC(=O)COc4ccc(Cl)cc4)c3)nn2)CC1	22	-9	-4	-2	-12
Fc1ccc(/C=N/c2c(-c3ccc(F)cc3)nc3n2CCS3)cc1	62*	-10	3	0	0
CCOC(=O)C1CCN(S(=O)(=O)c2cccc(-c3cn4cccnc4n3)c2)CC1	.	-2	.	0	-14
CC(=O)Nc1ccc(-c2cc(-c3ccccc3)nc(-c3ccccc3)n2)cc1	9	7	-75	1	-2
O=C(C[C@@H]1C=C[C@@H](NC(=O)c2ccccc2)[C@@H](CO)O1)NCc1ccncn1	17	.	.	.	.
COc1ccc(/C=C/C(=O)NC(=S)NCCc2ccc(OC)c(OC)c2)cc1	19	7	0	7.2*	70*
CNC[C@H]1Oc2ccc(NC(=O)NC(C)C)cc2C(=O)N([C@@H](C)CO)C[C@@H]1C	10	.	.	.	.
O=C(N/N=C/c1cn(Cc2ccccc2)c2ccccc12)c1cccnc1	-22	2	30	2	-22
CCOc1cc(/C=N/Nc2cc(C)nc(-n3nc(C)cc3C)n2)ccc1O	3	?	12	8.6*	0
COc1cc2c(c(OC)c1OC)-c1ccc(OC)c(=O)cc1C(NC(C)=O)CC2 (stereo unspecified)	4	9	-24	2	-6
Cc1ccnc(NS(=O)(=O)c2ccc(NC(=O)CCc3ccccc3)cc2)n1	42*	-2	5	2	-2
O=C(C[C@H]1CC[C@H](NC(=O)C2CCC2)[C@H](CO)O1)NC1CCC1	21	.	.	.	.
CC=Cc1ccc2n(c1=O)C[C@H]1[C@H](CO)[C@@H](C(=O)NCC3CC3)N(Cc3ccccc3)[C@@H]21 (mixture of isomers)	-8	.	.	.	.
SMILES	GSIS activator	dFosB activator	Neddyl block	A1 inh	Vif inh
O=C(N/N=C/c1sc(=O)n(Cc2ccc(Br)cc2)c1Cl)c1ccco1	-1	35*	0	-1	-9
COc1ccccc1NS(=O)(=O)c1cccc(C(=O)N/N=C/c2ccc(OCC(=O)O)cc2)c1	1	-1	1	0	-1
COc1cccc(S(=O)(=O)N(C)C[C@@H]2OCc3ccccc3-c3ccccc3C(=O)N([C@@H](C)CO)C[C@@H]2C)c1	-19	.	.	.	.
CCN(CCN(C)C)C(=O)c1ccc2c(c1NCCO)C(=O)c1ccccc1C2=O	-4	20*	-116	0	-6
O=C(CNC(=O)Cc1ccccc1)N=Nc1c(O)n(Cc2ccc3c(c2)OCO3)c2ccccc12	6	20*	-7	.	-5
CCCOC(=O)C[N+](C)(C)CCOC1CC2CCC1(C)C2(C)C (stereo unspecified)	-6	-3	-4	0	63*
O=C(CCn1cnc(-c2ccccc2)c1-c1ccccc1)N/N=C/c1ccccc1O	-21	-14	54*	0	-20
CC(=O)Nc1ccc2nc(NC(=O)COc3ccccc3C)sc2c1	8	20*	16	0	-2
COc1ccc(-c2cc(-c3nc4ccccn4c3NCc3ccccc3)ccc2OC)cc1	-44	2	.	-2	77*
CCCNC(=O)N1CC2(CN(S(=O)(=O)c3cccc(OC)c3)C2)c2c(n(C)c3cc(OC)ccc23)[C@@H]1CO	3	.	.	.	.
C[C@H]1CN([C@@H](C)CO)C(=O)c2cccc(NC(=O)c3ccncc3)c2O[C@H]1CN(C)C(=O)Nc1ccc(C(F)(F)F)cc1	-2	.	.	.	.
O=C(Nc1ccc(S(=O)(=O)Nc2nccs2)cc1)C1CC(=O)N(c2ccc(Cl)cc2)C1 (stereo unspecified)	6	-1	-1	-1	35
CCOc1cc2nc3c4ccccc4n(C)c3nc2cc1OCC	9	-13	33	-1	.
CN(C[C@H]1N[C@H](CO)[C@@H]1c1ccc(-c2cccnc2)cc1)C(=O)NC1CCCC1	-4	.	.	.	.
CC(=O)CSc1nc2c(c(=O)[nH]c(=O)n2C)n1Cc1ccccc1Cl	59*	2	-3	1	1
Cc1cc(S(=O)(=O)N2CCOCC2)ccc1OCC(=O)N1CCCCC1	-4	-8	5	1	19
CC(=O)NC1=NN(C(C)=O)C(C)(c2ccco2)S1 (stereo unspecified)	7	-11	9	0	51*
O=[N+]([O-])c1c(NCCCO)cc(Sc2nc3ccccc3s2)c2nonc12	134*	4	-22	0	32
CC(=O)Nc1ccc(S(=O)(=O)NCC(=O)OCC(=O)NCCc2ccccc2)cc1	8	.	-9	.	-13
O=C(CSc1nnc2ccc(-c3ccc(F)cc3)nn12)NCC1CCCO1 (stereo unspecified)	5	-7	40*	0	-7
CCCN(C)C[C@H]1Oc2cc(C#CCC3CCCC3)ccc2S(=O)(=O)N([C@H](C)CO)C[C@H]1C	643	.	.	.	.
C[C@@H]1CN([C@@H](C)CO)C(=O)c2cccc(NC(=O)NC3CCCCC3)c2O[C@@H]1CN(C)C(=O)Nc1ccccc1	-3	.	.	.	.
